In PubChem BioAssay one finds composite z-score and z-score data, which are given here for five compounds.

The subject of assay [1] is PRMT1 (protein arginine N-methyltransferase 1). Nature of the assay: small molecules binding arginine methyltransferase PRMT1 – biochemical, small-molecule microarray, 635 nm fluorescence, primary screen (AID 1088).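 Note: binding of Prmt1 protein to compounds spotted on small-molecule microarray slides.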 As to conditions: higher = more signal.
The nature of assay [2]: growth effects on S. cerevisiae YJM789 – YJM789 clinical isolate, OD600, 24 h, basal, primary screen (AID 1089).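 Note: growth of clinical yeast isolate S. cerevisiae YJM 789 seeded 1000 cells per well; test concentration not given here.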 The note with it: higher = more signal, called active from +8 up or from −8 down.
Assay [3] in a line: S. pombe growth modifiers, basal conditions – strain 972, OD600, 24 h, no modulator, primary screen (AID 1090).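 Note: basal condition with compound alone and no growth modifier present; test concentration not given here.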 The note with it: S. pombe 972 growth, higher = more signal, called active from +8 up or from −8 down.
Assay [4] can be described thus: budding yeast growth modifiers under rapamycin – strain BY4716, OD600, 96 h, primary screen (AID 1091). Note: test concentration not given here. As to conditions: S. cerevisiae BY4716 + rapamycin, higher = more signal, called active from +8 up or from −8 down.
For assay [5], the target named is Torsin-1A-interacting protein 2 (Homo sapiens) (UniProt Q8NFQ8). Nature of the assay: small molecules binding lysate-expressed LULL1 – cell lysate, human LULL1 lysate, 635/667 nm fluorescence, primary screen (AID 1092).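 Note: probe is lysate of COS7 cells overexpressing human LULL1; score merges per-feature 667 nm fluorescence with signal-to-noise.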 The note with it: small-molecule microarray, hLULL1 lysate binding, 635 nm fluorescence; higher = more signal.
Assay [6] in a line: optical density change of DRC41 E. coli – strain DRC41, OD650, 24 h, E. coli filamentation project, primary screen (AID 1093).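 Note: MC1000 strain lacking acrAB efflux and sulA so SOS filamentation is blocked; test concentration not given here.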 The note with it: E. coli DRC41 growth, higher = more signal, called active from +8 up or from −8 down.
The nature of assay [7]: probe aLefty2 binding to arrayed compounds – biochemical, biotinylated probe, 635/667 nm fluorescence, primary screen (AID 1094).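 Note: score merges spot fluorescence near 667 nm with spot signal-to-noise ratio.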 As to conditions: small-molecule microarray, higher = more signal.
Assay [8] relates to Noggin (protein binding on small-molecule microarray). Nature of the assay: small molecules binding Noggin protein – biochemical, 635/667 nm fluorescence, primary screen (AID 1095).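 Note: score merges 667 nm feature fluorescence with signal to noise over triplicate slides.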 As to conditions: 635 nm fluorescence, higher = more signal.
For assay [9], the target named is Neurogenic locus notch homolog protein 3 (Homo sapiens) (UniProt Q9UM47). Nature of the assay: small molecules binding NOTCH3 protein – biochemical, 635/667 nm fluorescence, primary screen (AID 1096). The note with it: small-molecule microarray, 635 nm fluorescence, higher = more signal.
A short description of assay [10]: probe aEGFR binding to arrayed compounds – biochemical, biotinylated probe, 635/667 nm fluorescence, primary screen (AID 1097).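 Note: probe is a biotinylated anti-EGFR antibody binding compounds printed on slides; score combines fluorescence near 667 nm and signal to noise of each spot.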 The note with it: small-molecule microarray, higher = more signal.
In assay [11] the test system is Plasmodium falciparum Sir2 (PF13_0152, Sir2A). Nature of the assay: Plasmodium falciparum Sir2A binding compounds – biochemical, small-molecule microarray, 635 nm fluorescence, primary screen (AID 1098).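 Note: score merges spot fluorescence intensity with its signal-to-noise ratio.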 The note with it: fluorescence 635 nm, higher = more signal.
Assay [12] is described as follows: probe aDKK1 binding to arrayed compounds – biochemical, biotinylated probe, 635/667 nm fluorescence, primary screen (AID 1099).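 Note: score merges 667nm spot fluorescence with signal to noise across triplicate slides; reference of the scale not given here.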 The note with it: small-molecule microarray, higher = more signal.
Assay [13] is described as follows: probe aCHRDL2 binding to arrayed compounds – biochemical, biotinylated probe, 635/667 nm fluorescence, primary screen (AID 1100). The note with it: small-molecule microarray, higher = more signal.
Assay [14] can be described thus: change in splice reporter luminescence, either direction, cell-based, HEK293, spliceosome inhibition project, primary screen (AID 1101).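 Note: HEK293 cells carrying a splicing-competent luciferase reporter gene; test concentration not given here.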 The note with it: HEK293 splicing luciferase reporter, 24 h, higher = more signal, called active from +8 up or from −8 down.
Assay [15] addresses Fibroblast growth factor 10 (Homo sapiens) (UniProt O15520). Briefly: compounds binding fibroblast growth factor 10 – biochemical, small-molecule microarray, 635 nm fluorescence, primary screen (AID 1102). As to conditions: FGF10 binding, fluorescence 635 nm, higher = more signal.
Assay [16] has as its system glycogen synthase kinase-3 (GSK3A per assay name; protocol says GSK3B). Briefly: compounds binding glycogen synthase kinase-3 – biochemical, small-molecule microarray, 635 nm fluorescence, GSK3A, primary screen (AID 1103). Note: the record names both GSK3A and GSK3B. The note with it: fluorescence 635 nm, higher = more signal.
Assay [17] concerns the target Epidermal growth factor receptor (Homo sapiens) (UniProt P00533). Nature of the assay: compounds binding epidermal growth factor receptor – biochemical, small-molecule microarray, 635 nm fluorescence, primary screen (AID 1104).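 Note: score merges 667 nm emission intensity with spot signal to noise over triplicate slides.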 The note with it: EGFR binding, higher = more signal.
For assay [18], the target named is Follistatin-related protein 3 (Homo sapiens) (UniProt O95633). Briefly: compounds binding follistatin-related protein 3 – biochemical, small-molecule microarray, 635 nm fluorescence, primary screen (AID 1105).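 Note: score merges emission near 667 nm and signal to noise per printed spot across three slides.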 As to conditions: FSTL3 binding, higher = more signal.
Assay [19] deals with Dickkopf-related protein 1 (Homo sapiens) (UniProt O94907). Briefly: small molecules binding DKK1 protein – biochemical, small-molecule microarray, 635 nm fluorescence scan, primary screen (AID 1106).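 Note: score merges emission near 667 nm with signal to noise over three replicate slides.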 As to conditions: higher = more signal.
Assay [20] deals with Inhibin beta A chain (activin A). Nature of the assay: small molecules binding activin A – biochemical, small-molecule microarray, 635 nm fluorescence scan, primary screen (AID 1107).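 Note: mouse activin A protein probed at 4.33 µg/mL on printed slides; score merges bound-protein fluorescence near 667 nm with spot signal-to-noise.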 As to conditions: INHBA, higher = more signal.

Each structure is given as a SMILES string. Activity calls are given as the source filed them.

Sequence of Neurogenic locus notch homolog protein 3 (Homo sapiens) (Q9UM47 whole entry, looked up): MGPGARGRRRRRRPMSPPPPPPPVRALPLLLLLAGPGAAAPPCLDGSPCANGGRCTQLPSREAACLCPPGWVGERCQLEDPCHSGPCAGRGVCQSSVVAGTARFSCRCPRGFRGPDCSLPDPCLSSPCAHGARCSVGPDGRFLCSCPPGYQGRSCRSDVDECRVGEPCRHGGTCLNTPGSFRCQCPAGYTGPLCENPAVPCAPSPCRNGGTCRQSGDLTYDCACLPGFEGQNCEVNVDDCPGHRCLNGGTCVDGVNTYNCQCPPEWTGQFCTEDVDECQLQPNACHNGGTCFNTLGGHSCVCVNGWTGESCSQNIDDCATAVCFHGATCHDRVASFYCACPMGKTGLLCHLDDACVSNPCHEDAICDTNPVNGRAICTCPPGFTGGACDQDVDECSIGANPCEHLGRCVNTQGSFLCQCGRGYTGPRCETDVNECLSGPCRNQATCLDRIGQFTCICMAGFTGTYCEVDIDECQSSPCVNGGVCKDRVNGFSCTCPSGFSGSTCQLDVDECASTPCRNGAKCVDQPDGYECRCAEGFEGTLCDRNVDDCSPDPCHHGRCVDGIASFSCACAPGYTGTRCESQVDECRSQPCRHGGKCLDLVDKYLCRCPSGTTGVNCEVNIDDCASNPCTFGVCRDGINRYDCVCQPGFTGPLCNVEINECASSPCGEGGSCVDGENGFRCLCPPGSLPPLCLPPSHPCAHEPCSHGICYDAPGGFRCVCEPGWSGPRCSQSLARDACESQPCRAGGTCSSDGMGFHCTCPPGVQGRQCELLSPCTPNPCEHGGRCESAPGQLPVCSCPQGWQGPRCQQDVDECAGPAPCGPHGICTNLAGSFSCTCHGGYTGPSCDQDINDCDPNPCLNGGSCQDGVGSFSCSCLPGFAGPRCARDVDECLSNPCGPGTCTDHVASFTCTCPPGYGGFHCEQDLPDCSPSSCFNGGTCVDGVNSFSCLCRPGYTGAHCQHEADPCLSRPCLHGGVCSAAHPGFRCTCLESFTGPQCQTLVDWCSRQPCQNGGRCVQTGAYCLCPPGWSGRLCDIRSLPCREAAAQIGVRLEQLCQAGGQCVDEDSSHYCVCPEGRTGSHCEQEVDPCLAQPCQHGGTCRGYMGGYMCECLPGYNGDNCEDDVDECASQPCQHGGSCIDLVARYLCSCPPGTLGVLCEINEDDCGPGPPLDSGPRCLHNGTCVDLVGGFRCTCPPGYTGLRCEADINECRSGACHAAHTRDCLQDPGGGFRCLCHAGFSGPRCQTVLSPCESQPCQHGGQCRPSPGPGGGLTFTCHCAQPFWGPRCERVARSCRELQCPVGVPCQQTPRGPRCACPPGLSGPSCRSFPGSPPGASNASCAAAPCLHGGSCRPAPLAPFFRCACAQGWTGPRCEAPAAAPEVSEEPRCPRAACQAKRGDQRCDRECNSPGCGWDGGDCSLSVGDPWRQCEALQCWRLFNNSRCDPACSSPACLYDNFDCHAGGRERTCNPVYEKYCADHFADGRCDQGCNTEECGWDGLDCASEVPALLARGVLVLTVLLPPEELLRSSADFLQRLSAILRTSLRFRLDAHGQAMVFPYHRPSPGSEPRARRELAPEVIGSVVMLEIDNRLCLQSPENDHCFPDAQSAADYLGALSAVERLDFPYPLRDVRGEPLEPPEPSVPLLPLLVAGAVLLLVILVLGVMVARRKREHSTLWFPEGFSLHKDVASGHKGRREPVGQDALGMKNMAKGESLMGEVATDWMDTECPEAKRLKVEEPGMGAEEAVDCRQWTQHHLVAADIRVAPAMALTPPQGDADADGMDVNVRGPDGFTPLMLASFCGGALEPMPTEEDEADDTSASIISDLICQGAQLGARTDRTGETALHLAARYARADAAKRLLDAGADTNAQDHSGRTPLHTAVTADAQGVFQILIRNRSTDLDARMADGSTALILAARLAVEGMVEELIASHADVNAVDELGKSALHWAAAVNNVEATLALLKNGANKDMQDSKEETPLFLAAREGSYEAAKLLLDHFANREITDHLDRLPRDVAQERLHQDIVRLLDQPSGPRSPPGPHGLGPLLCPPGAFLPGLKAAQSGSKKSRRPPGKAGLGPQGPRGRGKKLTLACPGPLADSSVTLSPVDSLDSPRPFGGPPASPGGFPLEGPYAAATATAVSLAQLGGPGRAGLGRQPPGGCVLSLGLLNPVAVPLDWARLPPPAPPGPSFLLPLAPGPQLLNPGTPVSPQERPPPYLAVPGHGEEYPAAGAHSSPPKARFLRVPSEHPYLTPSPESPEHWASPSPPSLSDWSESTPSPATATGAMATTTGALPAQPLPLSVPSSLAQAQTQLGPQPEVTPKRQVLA
Sequence of Torsin-1A-interacting protein 2 (Homo sapiens) (Q8NFQ8 whole entry, looked up): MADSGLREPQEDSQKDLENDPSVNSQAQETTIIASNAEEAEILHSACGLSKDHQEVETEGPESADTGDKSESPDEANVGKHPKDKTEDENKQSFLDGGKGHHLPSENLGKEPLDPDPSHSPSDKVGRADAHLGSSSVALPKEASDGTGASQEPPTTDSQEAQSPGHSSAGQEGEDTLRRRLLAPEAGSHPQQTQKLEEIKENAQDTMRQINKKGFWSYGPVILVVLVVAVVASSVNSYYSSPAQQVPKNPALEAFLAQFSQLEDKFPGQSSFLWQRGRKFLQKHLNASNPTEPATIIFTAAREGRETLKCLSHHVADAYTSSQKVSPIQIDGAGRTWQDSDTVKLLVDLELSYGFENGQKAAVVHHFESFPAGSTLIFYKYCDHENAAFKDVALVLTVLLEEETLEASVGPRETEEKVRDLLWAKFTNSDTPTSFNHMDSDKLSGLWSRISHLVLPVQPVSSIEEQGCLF
Sequence of Follistatin-related protein 3 (Homo sapiens) (O95633 whole entry, looked up): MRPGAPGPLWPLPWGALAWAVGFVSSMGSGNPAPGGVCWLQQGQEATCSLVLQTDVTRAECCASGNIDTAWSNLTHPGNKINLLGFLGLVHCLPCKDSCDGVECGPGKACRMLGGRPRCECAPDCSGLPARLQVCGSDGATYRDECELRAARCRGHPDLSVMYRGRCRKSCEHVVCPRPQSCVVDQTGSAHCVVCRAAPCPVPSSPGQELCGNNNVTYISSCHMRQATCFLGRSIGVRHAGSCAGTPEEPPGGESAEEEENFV
Sequence of Fibroblast growth factor 10 (Homo sapiens) (O15520 whole entry, looked up): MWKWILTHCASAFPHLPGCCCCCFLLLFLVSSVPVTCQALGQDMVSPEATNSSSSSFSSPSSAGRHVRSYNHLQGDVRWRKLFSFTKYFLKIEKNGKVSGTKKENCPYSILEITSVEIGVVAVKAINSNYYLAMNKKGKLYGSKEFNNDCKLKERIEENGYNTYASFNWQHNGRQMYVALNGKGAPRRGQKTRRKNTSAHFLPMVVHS
Sequence of Epidermal growth factor receptor (Homo sapiens) (P00533 whole entry, looked up): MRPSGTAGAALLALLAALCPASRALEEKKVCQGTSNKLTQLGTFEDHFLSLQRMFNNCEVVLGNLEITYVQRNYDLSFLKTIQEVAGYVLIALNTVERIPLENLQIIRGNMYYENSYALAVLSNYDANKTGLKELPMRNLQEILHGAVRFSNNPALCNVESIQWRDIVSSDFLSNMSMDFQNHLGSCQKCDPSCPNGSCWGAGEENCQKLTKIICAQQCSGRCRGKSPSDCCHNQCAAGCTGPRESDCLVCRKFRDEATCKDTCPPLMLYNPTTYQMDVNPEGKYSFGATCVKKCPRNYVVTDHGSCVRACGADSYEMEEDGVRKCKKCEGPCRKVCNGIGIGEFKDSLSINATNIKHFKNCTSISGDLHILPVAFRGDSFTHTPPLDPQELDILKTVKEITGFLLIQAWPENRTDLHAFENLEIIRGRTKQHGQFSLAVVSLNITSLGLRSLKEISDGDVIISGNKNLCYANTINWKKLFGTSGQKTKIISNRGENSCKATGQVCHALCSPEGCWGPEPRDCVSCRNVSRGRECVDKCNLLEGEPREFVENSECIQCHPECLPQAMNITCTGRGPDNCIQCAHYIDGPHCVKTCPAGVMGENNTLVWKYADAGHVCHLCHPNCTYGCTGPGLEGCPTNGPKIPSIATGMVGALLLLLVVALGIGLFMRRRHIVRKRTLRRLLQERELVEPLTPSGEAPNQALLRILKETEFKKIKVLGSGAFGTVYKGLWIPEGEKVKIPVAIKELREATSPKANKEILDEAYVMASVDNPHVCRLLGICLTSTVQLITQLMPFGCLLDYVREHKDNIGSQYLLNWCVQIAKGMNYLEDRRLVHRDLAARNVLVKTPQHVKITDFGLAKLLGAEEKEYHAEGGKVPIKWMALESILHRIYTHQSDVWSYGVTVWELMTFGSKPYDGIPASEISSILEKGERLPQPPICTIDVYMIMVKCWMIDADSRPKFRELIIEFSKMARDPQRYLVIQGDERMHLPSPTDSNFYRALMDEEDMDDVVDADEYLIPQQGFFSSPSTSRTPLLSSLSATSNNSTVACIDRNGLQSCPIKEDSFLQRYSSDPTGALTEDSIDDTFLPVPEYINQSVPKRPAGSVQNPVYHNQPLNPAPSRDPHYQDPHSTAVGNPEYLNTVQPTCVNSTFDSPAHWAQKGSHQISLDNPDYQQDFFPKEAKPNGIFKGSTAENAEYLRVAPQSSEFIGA
Sequence of Dickkopf-related protein 1 (Homo sapiens) (O94907 whole entry, looked up): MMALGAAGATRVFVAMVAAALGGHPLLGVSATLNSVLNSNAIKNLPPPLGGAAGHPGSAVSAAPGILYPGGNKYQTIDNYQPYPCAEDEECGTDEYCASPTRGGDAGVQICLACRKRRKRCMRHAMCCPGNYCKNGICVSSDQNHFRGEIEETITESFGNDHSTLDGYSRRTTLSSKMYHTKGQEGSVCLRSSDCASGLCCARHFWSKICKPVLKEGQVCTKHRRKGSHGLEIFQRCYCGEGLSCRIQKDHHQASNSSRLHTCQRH

Consider `CO[C@H]1COC(=O)[C@@H](C)COC(=O)[C@H](C)NC(=O)CC=C[C@H]1C`, for which the composite z-score in assay [1] is 1.23; in assay [5], 0.0586; in assay [7] it was -0.212; in assay [8], 1.64; in assay [9], 0.195; in assay [10], 0.0673. The composite z-score is 0.473 in assay [11]; -0.537 in assay [12]; -1.73 in [13]; 0.577 in assay [15]; 0.732 in [16]; 0.785 in [17]. Further, the composite z-score in [18] is 1.54; in assay [19], 1.32; in assay [20], 1.13. In addition, the z-score was 0.508 (inactive) in assay [2]; 0.0971 (inactive) in assay [3]; -0.431 (inactive) in assay [4]; 0.414 (inactive) in assay [6]; -0.0731 (inactive) in assay [14].
As to `CO[C@H]1COC(=O)[C@@H](C)COC(=O)[C@@H](OCc2ccccc2)C=C[C@@H]1C`, the composite z-score was 0.0714 in assay [1]; -0.424 in [5]; -0.357 in assay [7]; 0.172 in assay [8]; -0.165 in assay [9]; -0.0363 in [10]. For the same compound, the composite z-score in assay [11] was 0.212; in assay [12] it was -0.439; in assay [13], -0.514; in assay [15] it was -0.162; in assay [16] it was -0.227; in assay [17], -0.0072. Besides, the composite z-score is -0.13 in assay [18], 0.348 in [19] and 0.18 in assay [20]. The z-score in [2] is 1.3 (inactive); in assay [3], -0.204 (inactive); in assay [4] it was 1.03 (inactive); in assay [6] it was 0.075 (inactive); in [14], 0.232 (inactive).
Regarding `CCOC(=O)[C@H](CC(C)C)NC(=O)CCC1CC(OC(=O)NCc2cccc3ccccc23)CC2(CCCC(COC(=O)NCCc3ccc(Cl)cc3)O2)O1` (stereo not given in full), the composite z-score in [1] is 0.333; in assay [5], 1.04; in assay [7], -0.188; in assay [8] it was 0.434; in [9] it was 0.741; in [10], -0.0334. Moreover, the composite z-score in [11] was 0.409; in assay [12], -0.0738; in [13], -0.406; in [15], 0.365; in assay [16] it was 0.355; in [17], 0.681. Moreover, the composite z-score in assay [18] was 0.726; in [19], 0.323; in [20] it was -0.293. In addition, the z-score in [2] is -1.16 (inactive); in [3] it was -0.858 (inactive); in assay [4], -0.164 (inactive); in assay [6], -0.0339 (inactive); in assay [14] it was -1.18 (inactive).
In the case of `COC(=O)CC=C[C@@H](C)[C@@H](C=NOC(C)CN1CCCc2nc(C)c(C)cc21)OC` (stereo not given in full), the composite z-score in assay [1] was 0.356; in [5], 0.283; in assay [7], -0.165; in [8], 0.541; in assay [9] it was 0.625; in assay [10], 0.0009. The composite z-score in assay [11] was 0.465; in [12] it was -0.0071; in assay [13], -0.472; in [15], 0.407; in [16], 0.522; in [17], 0.538. The composite z-score in [18] is 0.406; in assay [19], 0.866; in assay [20], -0.0511. The z-score in assay [2] was 0.293 (inactive); in assay [3], 0.245 (inactive); in assay [4] it was 0.0448 (inactive); in assay [6], -0.64 (inactive); in assay [14] it was 0.404 (inactive).
`CO[C@H]1COC(=O)[C@@H]2CCCN2C(=O)CC=C[C@@H](C)[C@H](OC)COC(=O)[C@@H](OCc2ccccc2)C=C[C@@H]1C`: the composite z-score in assay [1] was 1.3; in assay [5], -1.13; in assay [7], -0.155; in [8] it was 1.08; in assay [9], -0.203; in assay [10], 0.0564. The composite z-score in [11] was 0.695; in [12] it was -0.665; in assay [13], -1.24; in assay [15] it was 0.163; in [16], 0.484; in [17], 0.547. Also, the composite z-score in assay [18] stood at 0.907; in [19], 1.75; in assay [20] it was 1.58. Further, the z-score in assay [2] is 0.14 (inactive); in [3] it was -0.826 (inactive); in assay [4], 0.087 (inactive); in assay [6], 0.279 (inactive); in [14], -1.63 (inactive).
